From PubChem BioAssay
EWS-Fli inh = inhibitors of EWS/Fli oncoprotein transcriptional activity | A673 NR0B1-luciferase reporter, viability-normalised | actives 0.67% (n = 350,000) | inhibition, % at 12.6 µM;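 active = mean inhibition of at least 50% after viability correction, with every replicate also passing that limit; inconclusive = mean reaches 50% but only one of two replicates passes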;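 note: firefly luciferase signal divided by Alamar Blue viability fluorescence both relative to DMSO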
HIF-2a inh = blocks HIF-2a reporter activity. AID 624352. actives 0.72% (n = 360,000). inhibition, % at 18.8 µM. 786-0 RCC cells HIF-2a reporter, luciferase luminescence, overnight;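 active = inhibition of the luminescence signal of 40% or more relative to plate controls, in a single-dose primary screen at 18.75 µM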
KKLEB cytotox = CF airway cell cytotoxicity counter-screen. KKLEB CF airway cells viability, ATPlite luminescence, overnight; hits give low values; cells stimulated with P. aeruginosa culture filtrate. activity change (cytotoxicity), % at 5 µM. actives 0.36% (n = 360,000). AID 602141;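 active = corrected activity change at or below -50% at 5 µM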
PAX8 reporter = PAX8 transcriptional activity inhibition; RMG-I TPO-luciferase reporter, SteadyGlo, 24 h; inhibition, % at 12.6 µM; actives 1.2% (n = 360,000); AID 652154;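 active = mean replicate inhibition at least 60% with every replicate also reaching 60%; inconclusive = only one of the two criteria is met; inactive = mean below 60% and not all replicates reaching 60%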;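 note: luciferase light reporting Pax8 driven TPO promoter activity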
CF NFkB inh = cystic fibrosis NF-kB activation inhibition. AID 588850. actives 0.86% (n = 360,000). KKLEB NF-kB-GFP reporter, PAF-induced, GFP fluorescence overnight. inhibition, % at 5 µM;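 active = at least 50% inhibition at 5 µM, scaled per plate between neutral and stimulator controls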;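 note: PAF is a Pseudomonas aeruginosa culture filtrate used as stimulus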
Mdm2 MdmX conf = Mdm2/MdmX (human) interaction inhibition, confirmed; SaOS-2 split-luciferase Mdm2/MdmX complementation, luminescence; shares compounds with HIF-2a inh; actives 99% (n = 740); inhibition, % at 8 µM; AID 504601;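 active = mean inhibition of the luminescence signal across two replicates at or above 26 percent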
Target sequence (O15151 whole entry, looked up): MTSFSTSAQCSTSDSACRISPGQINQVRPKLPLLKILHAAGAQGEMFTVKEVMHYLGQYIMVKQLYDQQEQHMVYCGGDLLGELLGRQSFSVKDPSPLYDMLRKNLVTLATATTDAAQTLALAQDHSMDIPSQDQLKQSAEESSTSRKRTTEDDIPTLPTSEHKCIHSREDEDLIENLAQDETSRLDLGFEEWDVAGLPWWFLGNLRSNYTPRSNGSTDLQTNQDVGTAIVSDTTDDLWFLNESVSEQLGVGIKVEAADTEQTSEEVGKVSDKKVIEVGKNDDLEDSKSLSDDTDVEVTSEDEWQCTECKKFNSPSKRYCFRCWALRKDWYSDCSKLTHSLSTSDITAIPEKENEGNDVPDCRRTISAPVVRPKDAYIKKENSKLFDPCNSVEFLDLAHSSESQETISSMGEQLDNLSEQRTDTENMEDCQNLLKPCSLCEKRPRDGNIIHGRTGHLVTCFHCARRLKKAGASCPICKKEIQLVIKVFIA
Target sequence (Q00987 whole entry, looked up): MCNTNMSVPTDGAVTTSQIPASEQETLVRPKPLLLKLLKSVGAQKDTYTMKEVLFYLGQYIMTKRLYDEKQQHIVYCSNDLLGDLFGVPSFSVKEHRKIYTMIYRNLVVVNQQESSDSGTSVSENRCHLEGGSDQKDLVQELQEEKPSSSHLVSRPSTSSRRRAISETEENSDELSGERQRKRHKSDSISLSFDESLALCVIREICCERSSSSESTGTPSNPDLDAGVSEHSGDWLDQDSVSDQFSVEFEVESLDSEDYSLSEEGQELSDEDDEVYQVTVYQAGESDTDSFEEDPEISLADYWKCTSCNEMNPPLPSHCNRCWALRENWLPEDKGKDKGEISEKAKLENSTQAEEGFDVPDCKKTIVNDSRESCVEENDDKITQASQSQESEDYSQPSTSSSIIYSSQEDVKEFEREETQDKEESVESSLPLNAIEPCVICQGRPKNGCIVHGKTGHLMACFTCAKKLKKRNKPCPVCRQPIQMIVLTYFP
HIF-2a conf = confirmation of HIF-2a inhibitors | shares compounds with HIF-2a inh | 786-0 RCC cells, HIF-2a luciferase reporter luminescence, overnight | inhibition, % at 18.8 µM | actives 56% (n = 1,800) | AID 651580;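 active = mean inhibition across four replicates of at least 40 percent at the single tested concentration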
HIF-1a counter = counter-screen for HIF-2a inhibitors: HIF-1a inhibition in MiaPaCa-2 cells | shares compounds with HIF-2a inh | MiaPaCa-2 HIF-1a luciferase reporter, desferoxamine, overnight | inhibition, % at 18.8 µM | actives 72% (n = 1,800);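 active = mean inhibition of the reporter signal across four replicates at the single tested dose of 50% or more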
Large screens that a line does not name were inactive (follow-up assays come after a bar, where shown). Sampled rows, rich in hits. Any-hit rate of the full collection: about 2.1%.

Cc1oc(-c2ccc3c(c2)OCCO3)cc1C(=O)O	HIF-2a inh 81 (no result: EWS-Fli inh, PAX8 reporter) | HIF-2a conf 92 | HIF-1a counter 92
CC(=O)Nc1nc(-c2ccc3c(c2)CC(C)N3C(=O)C2CC2)c(C)s1 (stereo not given)	none | Mdm2 MdmX conf 99
COc1ccc(NC(=O)N(C)C[C@@H]2Oc3ccc(NC(=O)CCCCCC(=O)Nc4ccccc4N)cc3C(=O)N([C@H](C)CO)C[C@@H]2C)cc1	none (no result: HIF-2a inh, KKLEB cytotox, CF NFkB inh)
CCn1c(=O)c([N+](=O)[O-])c(Cl)c2ccccc21	HIF-2a inh 92, CF NFkB inh 67 (no result: EWS-Fli inh, PAX8 reporter) | Mdm2 MdmX conf 103 | HIF-2a conf 94 | HIF-1a counter 106
CCOC(=O)c1c(SCCN2CCCC2)n(-c2ccccc2)c(=S)n(-c2ccccc2)c1=O	EWS-Fli inh 61, HIF-2a inh 78 | HIF-2a conf 93 | HIF-1a counter 102
C=CCn1c(C)cc(C(=O)CSc2ccc(NC(C)=O)cc2)c1C	HIF-2a inh 50 (no result: EWS-Fli inh, PAX8 reporter) | HIF-2a conf 67 | HIF-1a counter inactive
O=C(OCn1ncc(Cl)c(Cl)c1=O)c1cccc(C(F)(F)F)c1	HIF-2a inh 93, CF NFkB inh 78 (no result: EWS-Fli inh, PAX8 reporter) | Mdm2 MdmX conf 103 | HIF-2a conf 97 | HIF-1a counter 105
Cc1oc(-c2ccc3c(c2)OCCO3)cc1C(=O)NCC(=O)O	none
CC1CCc2c(sc3nc(C(C)(C)C)nc(N4CCN(C(=O)CCl)CC4)c23)C1 (stereo not given)	EWS-Fli inh 69, HIF-2a inh 43, KKLEB cytotox -92, CF NFkB inh 97 | HIF-2a conf inactive | HIF-1a counter 106
Nc1cc2ccncc2c2ccccc12	CF NFkB inh 65 | Mdm2 MdmX conf 90
COc1ccc(C=NNC(=S)Nc2ccc(F)cc2)cc1OC	HIF-2a inh 48 | HIF-2a conf inactive | HIF-1a counter inactive
CCCC(=O)NC(c1ccc(OC)cc1)c1ccc2cccnc2c1O (stereo not given)	PAX8 reporter 77 | Mdm2 MdmX conf 86
Cc1[nH]c2ccccc2c1C(=O)CN1C(=O)NC2(CC(C)CC(C)(C)C2)C1=O (stereo not given)	HIF-2a inh 45 (no result: EWS-Fli inh, PAX8 reporter) | HIF-2a conf inactive | HIF-1a counter 62
C/C=C/c1ccc2c(c1)O[C@@H](CN(C)C(=O)C1CCCCC1)[C@H](C)CN([C@H](C)CO)S2(=O)=O	none (no result: HIF-2a inh, KKLEB cytotox, CF NFkB inh)
C[C@@H]1CCCCO[C@@H](CN(C)C(=O)Nc2ccc(F)cc2)[C@@H](C)CN([C@H](C)CO)C(=O)c2cc(NS(=O)(=O)c3ccc(F)cc3)ccc2O1	none (no result: HIF-2a inh, KKLEB cytotox, CF NFkB inh)
C[C@@H]1CCCCO[C@H](CN(C)C(=O)Nc2ccc(F)cc2)[C@H](C)CN([C@@H](C)CO)C(=O)c2cc(NS(=O)(=O)c3ccc(F)cc3)ccc2O1	none (no result: HIF-2a inh, KKLEB cytotox, CF NFkB inh)
CC(C)NC(=O)Nc1ccc2c(c1)C(=O)N([C@@H](C)CO)C[C@H](C)[C@@H](CN(C)C(=O)Nc1ccc3c(c1)OCO3)OCCCC[C@H](C)O2	none (no result: HIF-2a inh, KKLEB cytotox, CF NFkB inh)
COCCNC(=O)C[C@H]1C[C@@H]2c3cc(NC(=O)C4CCC4)ccc3O[C@@H]2[C@H](CO)O1	none (no result: HIF-2a inh, KKLEB cytotox, CF NFkB inh)
CCCCC(=O)NC(c1ccccc1)c1ccc2cccnc2c1O (stereo not given)	PAX8 reporter 87 | Mdm2 MdmX conf 87
Cc1ccc(NC(=O)c2ccc(N3CCOCC3)c([N+](=O)[O-])c2)cc1S(=O)(=O)N1CCOCC1	HIF-2a inh 51 (no result: EWS-Fli inh) | HIF-2a conf inactive | HIF-1a counter 59
O=C(Nc1ccc2c(c1)[C@H]1C[C@@H](CC(=O)N3CCCCC3)O[C@@H](CO)[C@H]1O2)c1cccnc1	none (no result: HIF-2a inh, KKLEB cytotox, CF NFkB inh)
COc1ccccc1NC(=O)CCCCCN1C(=O)c2cccc([N+](=O)[O-])c2C1=O	none
CCCNC(=O)[C@@]1(Sc2ccc(C)cc2)CC(=O)N(C2CCCCC2)[C@@H]1c1ccc(CO)cc1I	none (no result: HIF-2a inh, KKLEB cytotox, CF NFkB inh)
Cn1c(/C=C/c2ccc(Cl)cc2)c([N+](=O)[O-])c(=O)n(C)c1=O	HIF-2a inh 63 | HIF-2a conf 44 | HIF-1a counter inactive
Cc1ccc(C)c(CN2C(=O)c3ccccc3S(=O)c3ccc(C(=O)N4CCN(c5ccccn5)CC4)cc32)c1 (stereo not given)	PAX8 reporter inconclusive | Mdm2 MdmX conf 101
CCCn1ncc(CN2CCC(CO)(CC3CCCCO3)CC2)c1C (stereo not given)	HIF-2a inh 40 | HIF-2a conf inactive | HIF-1a counter inactive
O=C(CC1CC1)Nc1ccc2c(c1)[C@H]1C[C@H](CC(=O)N3CCc4ccccc4C3)O[C@H](CO)[C@H]1O2	none (no result: HIF-2a inh, KKLEB cytotox, PAX8 reporter, CF NFkB inh)
COc1ccc(-c2c(-c3ccccc3)c(C(=O)C(=O)NCCCN(C)C)n3ccc4cc(OC)c(OC)cc4c23)cc1OC	EWS-Fli inh 86, HIF-2a inh 88 | HIF-2a conf inactive | HIF-1a counter 101
C[C@@H]1CN([C@H](C)CO)C(=O)c2cc(NS(=O)(=O)c3ccc(F)cc3)ccc2O[C@@H](C)CCCCO[C@H]1CN(C)C(=O)Nc1ccc(F)cc1	none (no result: HIF-2a inh, KKLEB cytotox, CF NFkB inh)
CO[C@@H]1CN(C)C(=O)c2cc(NS(=O)(=O)CC(F)(F)F)ccc2OC[C@H](C)N(C(=O)c2ccc3c(c2)OCO3)C[C@H]1C	none (no result: HIF-2a inh, KKLEB cytotox, CF NFkB inh)
CC(=O)Nc1ccc(SCC(=O)c2cc(C)n(Cc3cccs3)c2C)cc1	HIF-2a inh 71, KKLEB cytotox -56 (no result: EWS-Fli inh) | HIF-2a conf 82 | HIF-1a counter 89
C[C@@H]1CN([C@@H](C)CO)C(=O)c2cc(C#CC(C)(C)O)cnc2O[C@H]1CN(C)Cc1cncnc1	none (no result: HIF-2a inh, KKLEB cytotox, PAX8 reporter, CF NFkB inh)
C[C@H]1CN([C@@H](C)CO)C(=O)c2cc(NC(=O)Nc3ccc4c(c3)OCO4)ccc2O[C@@H]1CN(C)S(C)(=O)=O	none (no result: HIF-2a inh, KKLEB cytotox, PAX8 reporter, CF NFkB inh)
O=C(CC1CC1)N[C@@H]1CC[C@@H](CCNS(=O)(=O)c2ccc(Cl)cc2)O[C@H]1CO	none (no result: HIF-2a inh, KKLEB cytotox, CF NFkB inh)
CCCCCCCCCCOC(=O)Cn1c(COc2cccc(C)c2)[n+](C)c2ccccc21	none
O=Nc1c(O)ccc2cc(S(=O)(=O)O)ccc12	HIF-2a inh 76 (no result: EWS-Fli inh, PAX8 reporter) | HIF-2a conf 82 | HIF-1a counter inactive
C[C@@H]1CN([C@H](C)CO)C(=O)c2ccccc2-c2ccccc2CO[C@@H]1CN(C)S(=O)(=O)c1ccc(C(F)(F)F)cc1	none (no result: HIF-2a inh, KKLEB cytotox, CF NFkB inh)
C[C@@H]1CN([C@@H](C)CO)C(=O)c2cccc(N(C)C)c2O[C@@H]1CN(C)C(=O)Nc1ccc2c(c1)OCO2	none (no result: HIF-2a inh, KKLEB cytotox, CF NFkB inh)
CCCC(=O)NC(c1ccccc1)c1ccc2cccnc2c1O (stereo not given)	PAX8 reporter 79 | Mdm2 MdmX conf 80
Cn1c(/C=C/c2cccc([N+](=O)[O-])c2)c([N+](=O)[O-])c(=O)n(C)c1=O	HIF-2a inh 45 | HIF-2a conf inactive | HIF-1a counter 57
CCCCCOc1ccc(/C=C/c2c([N+](=O)[O-])c(=O)n(C)c(=O)n2C)cc1	HIF-2a inh 42 | HIF-2a conf inactive | HIF-1a counter inactive
O=[N+]([O-])c1ccc(N2CCOCC2)cc1O	none
NC(=O)c1ccccc1N/C=C/C(=O)c1ccc(F)cc1	none (no result: EWS-Fli inh)
C[C@@H]1CN([C@@H](C)CO)S(=O)(=O)c2ccc(C#CC3CCCCC3)cc2O[C@H]1CN(C)Cc1cccnc1	none (no result: HIF-2a inh, KKLEB cytotox, PAX8 reporter, CF NFkB inh)
